Laboratory results reported in PubChem BioAssay AID504357 (The Scripps Research Institute Molecular Screening Center, 2011).
Among all 340,000 compounds or so, about 700 (0.21%) were called active. This is one part of a sample in which actives are shown more often than they occur. A number with no mark means an inactive call. Rule as the data show it: active = inhibition above about 22% (passing the limit was not always enough); inactive = the rest.

Each molecule was assayed against Mu-type opioid receptor (Homo sapiens) + Delta-type opioid receptor (Homo sapiens) (UniProt P35372+P41143) (assay: inverse agonists of MOR-DOR heterodimerization, primary screen, cell-based, luminescence (AID 504357;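 also: 0% = cells with DMSO and 100% = wells without cells with DMSO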)). Settings: cell-based MOR-DOR heterodimer luminescence, inverse agonism; at 9.3 µM; hits give high values.
Mu-type opioid receptor (Homo sapiens) + Delta-type opioid receptor (Homo sapiens), sequence (P35372 whole entry, looked up): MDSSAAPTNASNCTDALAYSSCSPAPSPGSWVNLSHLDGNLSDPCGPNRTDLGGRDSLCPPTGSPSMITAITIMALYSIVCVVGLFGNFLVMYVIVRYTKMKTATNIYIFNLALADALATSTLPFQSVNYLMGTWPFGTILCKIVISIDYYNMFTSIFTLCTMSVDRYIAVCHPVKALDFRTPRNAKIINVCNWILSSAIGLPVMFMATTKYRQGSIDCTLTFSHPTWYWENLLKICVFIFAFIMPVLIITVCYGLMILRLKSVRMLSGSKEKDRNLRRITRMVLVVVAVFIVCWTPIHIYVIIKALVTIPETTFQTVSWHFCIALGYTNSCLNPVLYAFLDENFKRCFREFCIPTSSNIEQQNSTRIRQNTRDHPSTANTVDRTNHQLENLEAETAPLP
Mu-type opioid receptor (Homo sapiens) + Delta-type opioid receptor (Homo sapiens), sequence (P41143 whole entry, looked up): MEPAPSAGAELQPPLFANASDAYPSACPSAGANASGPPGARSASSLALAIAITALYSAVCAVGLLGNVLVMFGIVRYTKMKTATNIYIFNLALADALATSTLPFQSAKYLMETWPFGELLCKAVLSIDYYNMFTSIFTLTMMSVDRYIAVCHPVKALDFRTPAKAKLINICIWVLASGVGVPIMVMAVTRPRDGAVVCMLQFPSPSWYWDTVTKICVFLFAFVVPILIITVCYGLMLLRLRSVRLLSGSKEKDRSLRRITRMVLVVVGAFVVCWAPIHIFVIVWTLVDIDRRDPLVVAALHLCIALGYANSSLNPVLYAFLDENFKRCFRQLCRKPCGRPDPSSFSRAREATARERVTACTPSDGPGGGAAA
In the case of CCOC(=O)c1c(N)n(CCN2CCOCC2)c2nc3ccccc3nc12, the inhibition was 30.9% (active). CC(=O)OC1C2(CC3N4C(=O)C5(CO)SSC4(CC31O)C(=O)N5C)OC(C)C(C)(C)C2=O (stereo not given) was tested, and the inhibition was 102% (active). In the case of Clc1ccc2nc3c(c(-c4ccccc4)c2c1)CNCC3, the inhibition was 8.41%. O=C(OCCN1CCOCC1)C1(c2ccccc2)CCCC1 showed an inhibition of 1.05%. Molecule COc1cc(Cn2c(N)c(C(=O)NCc3ccco3)c3nc4ccccc4nc32)cc(OC)c1OC has an inhibition of 1.03%. Molecule CCc1nnc(NS(=O)(=O)c2ccc(N=Cc3c(O)n(-c4ccccc4)c(=O)[nH]c3=O)cc2)s1 has an inhibition of 14.4%. COC(=O)C1=C(c2ccc(F)cc2OCc2ccccc2)C[C@@H]2CC[C@H]1N2C(=O)NCc1ccc2[nH]ccc2c1 showed an inhibition of -2.75%. With CC/C(=N\NC(=O)c1ccccc1O)c1c(O)n(Cc2ccccc2)c(=O)[nH]c1=O the inhibition was 9.92%. CC1=CC(=Cc2sc3ccccc3[n+]2C)C=C(C)O1 was tested, and the inhibition was 17.5% (active). In the case of CCC(=O)OC(Cc1ccccc1)(c1ccccc1)C(C)CN(C)C (stereo not given), the inhibition was 8.03%. With CC(C)(C)c1ccc(OC(=O)N2CCCCC2)cc1 the inhibition was -27.7%. CC(C)Nc1nc(Cl)nc(NC(C)C)n1 gave an inhibition of 6.88%. In the case of CCOC(=O)c1c(N)n(Cc2ccccc2)c2nc3ccccc3nc12, the inhibition was 37% (active). In the case of CCC(=O)CC(c1ccc([N+](=O)[O-])cc1)c1c(O)c2ccccc2oc1=O (stereo not given), the inhibition was 14.4%. With CC(=NCc1ccc2c(c1)OCO2)c1c(O)[nH]c(=O)[nH]c1=O the inhibition was -10.5%. In the case of Cc1nn(-c2ccccc2)c(C)c1NC(=O)COC(=O)Cc1ccccc1, the inhibition was 21%. Work on O=C(NC(c1ccc(Cl)cc1)P(=O)(Oc1ccccc1)Oc1ccccc1)OCc1ccccc1 (stereo not given) yielded an inhibition of -3.43%. CNCC(O)c1cc(F)c(OCc2ccccc2)c(OCc2ccccc2)c1F (stereo not given) was tested, and the inhibition was -9.33%. With CN(C)CC1CCCCC1=O (stereo not given) the inhibition was 10.9%. CN(C)S(=O)(=O)c1cc(C(=O)N2CCC(C(=O)O)(c3ccccc3)CC2)ccc1Cl showed an inhibition of 19.2%.
